Active and inactive are the calls of the source.

The values below come from PubChem BioAssay.

The subject of experiment [1] is PRMT1 (protein arginine N-methyltransferase 1). Put plainly: PRMT1 binders on small-molecule microarrays, primary screen, biochemical, small-molecule microarray, 635 nm fluorescence (AID 1088).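 Also: binding of Prmt1 protein to compounds spotted on small-molecule microarray slides.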 The settings on record: small-molecule microarray binding, higher = more signal.
The nature of experiment [2]: yeast growth modulation, basal conditions, primary screen, YJM789 clinical isolate, OD600, 24 h (AID 1089).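 Also: growth of clinical yeast isolate S. cerevisiae YJM 789 seeded 1000 cells per well; test concentration not given here.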 The settings on record: S. cerevisiae YJM789 growth, higher = more signal, called active from +8 up or from −8 down.
Experiment [3] is described as follows: fission yeast growth modulation, primary screen, strain 972, OD600, 24 h, no modulator (AID 1090).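 Also: basal condition with compound alone and no growth modifier present; test concentration not given here.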 The settings on record: S. pombe 972 growth, higher = more signal, called active from +8 up or from −8 down.
The nature of experiment [4]: S. cerevisiae growth modulation with rapamycin, primary screen, strain BY4716, OD600, 96 h (AID 1091). Also: test concentration not given here. The settings on record: higher = more signal, called active from +8 up or from −8 down.
For experiment [5], the target named is Torsin-1A-interacting protein 2 (Homo sapiens) (UniProt Q8NFQ8). In words: LULL1 binders on small-molecule microarray, primary screen, cell lysate, human LULL1 lysate, 635/667 nm fluorescence (AID 1092).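 Also: probe is lysate of COS7 cells overexpressing human LULL1; score merges per-feature 667 nm fluorescence with signal-to-noise.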 The settings on record: hLULL1 lysate binding, 635 nm fluorescence, higher = more signal.
The nature of experiment [6]: E. coli growth modulation, two-sided OD650, primary screen, E. coli filamentation project, strain DRC41, 24 h (AID 1093).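 Also: MC1000 strain lacking acrAB efflux and sulA so SOS filamentation is blocked; test concentration not given here.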 The settings on record: OD650, 24 h, higher = more signal, called active from +8 up or from −8 down.
Experiment [7] in a line: small-molecule microarray binders of probe aLefty2, primary screen, biochemical, biotinylated probe, 635/667 nm fluorescence (AID 1094).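 Also: score merges spot fluorescence near 667 nm with spot signal-to-noise ratio.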 The settings on record: higher = more signal.
Experiment [8] relates to Noggin (protein binding on small-molecule microarray). Put plainly: Noggin binders on small-molecule microarray, primary screen, biochemical, 635/667 nm fluorescence (AID 1095).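 Also: score merges 667 nm feature fluorescence with signal to noise over triplicate slides.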 The settings on record: 635 nm fluorescence, higher = more signal.
The target of experiment [9] is Neurogenic locus notch homolog protein 3 (Homo sapiens) (UniProt Q9UM47). In words: NOTCH3 binders on small-molecule microarray, primary screen, biochemical, 635/667 nm fluorescence (AID 1096). The settings on record: NOTCH3 binding, 635 nm fluorescence, higher = more signal.
A short description of experiment [10]: small-molecule microarray binders of probe aEGFR, primary screen, biochemical, biotinylated probe, 635/667 nm fluorescence (AID 1097).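 Also: probe is a biotinylated anti-EGFR antibody binding compounds printed on slides; score combines fluorescence near 667 nm and signal to noise of each spot.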 The settings on record: higher = more signal.
Experiment [11] relates to Plasmodium falciparum Sir2 (PF13_0152, Sir2A). Put plainly: pfSir2 binders on small-molecule microarrays, primary screen, biochemical, small-molecule microarray, 635 nm fluorescence (AID 1098).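 Also: score merges spot fluorescence intensity with its signal-to-noise ratio.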 The settings on record: small-molecule microarray binding, fluorescence 635 nm; higher = more signal.
Experiment [12] is described as follows: small-molecule microarray binders of probe aDKK1, primary screen, biochemical, biotinylated probe, 635/667 nm fluorescence (AID 1099).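 Also: score merges 667nm spot fluorescence with signal to noise across triplicate slides; reference of the scale not given here.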 The settings on record: higher = more signal.
Experiment [13] can be described thus: small-molecule microarray binders of probe aCHRDL2, primary screen, biochemical, biotinylated probe, 635/667 nm fluorescence (AID 1100). The settings on record: higher = more signal.
Experiment [14] in a line: splicing luciferase reporter signal modulators, primary screen, spliceosome inhibition project, cell-based, HEK293, splice +/- reporter (AID 1101).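 Also: HEK293 cells carrying a splicing-competent luciferase reporter gene; test concentration not given here.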 The settings on record: luminescence, 24 h, higher = more signal, called active from +8 up or from −8 down.
Experiment [15] deals with Fibroblast growth factor 10 (Homo sapiens) (UniProt O15520). Put plainly: FGF10 binders on small-molecule microarrays, primary screen, biochemical, small-molecule microarray, 635 nm fluorescence (AID 1102). The settings on record: FGF10 binding, fluorescence 635 nm, higher = more signal.
Experiment [16] concerns glycogen synthase kinase-3 (GSK3A per assay name; protocol says GSK3B). In words: GSK3 binders on small-molecule microarrays, primary screen, biochemical, small-molecule microarray, 635 nm fluorescence, GSK3A (AID 1103). Also: the record names both GSK3A and GSK3B. The settings on record: small-molecule microarray binding, fluorescence 635 nm; higher = more signal.
The target of experiment [17] is Epidermal growth factor receptor (Homo sapiens) (UniProt P00533). Put plainly: EGFR binders on small-molecule microarrays, primary screen, biochemical, small-molecule microarray, 635 nm fluorescence (AID 1104).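 Also: score merges 667 nm emission intensity with spot signal to noise over triplicate slides.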 The settings on record: EGFR binding, higher = more signal.
Experiment [18] concerns the target Follistatin-related protein 3 (Homo sapiens) (UniProt O95633). Put plainly: FSTL3 binders on small-molecule microarrays, primary screen, biochemical, small-molecule microarray, 635 nm fluorescence (AID 1105).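 Also: score merges emission near 667 nm and signal to noise per printed spot across three slides.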 The settings on record: FSTL3 binding, higher = more signal.
Experiment [19] concerns the target Dickkopf-related protein 1 (Homo sapiens) (UniProt O94907). In words: DKK1 binders on small-molecule microarrays, primary screen, biochemical, small-molecule microarray, 635 nm fluorescence scan (AID 1106).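 Also: score merges emission near 667 nm with signal to noise over three replicate slides.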 The settings on record: DKK1 binding, higher = more signal.
In experiment [20] the test system is Inhibin beta A chain (activin A). Put plainly: INHBA (activin A) binders on microarrays, primary screen, biochemical, small-molecule microarray, 635 nm fluorescence scan (AID 1107).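 Also: mouse activin A protein probed at 4.33 µg/mL on printed slides; score merges bound-protein fluorescence near 667 nm with spot signal-to-noise.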 The settings on record: small-molecule microarray binding, higher = more signal.

Chain of Fibroblast growth factor 10 (Homo sapiens) (O15520 whole entry, looked up): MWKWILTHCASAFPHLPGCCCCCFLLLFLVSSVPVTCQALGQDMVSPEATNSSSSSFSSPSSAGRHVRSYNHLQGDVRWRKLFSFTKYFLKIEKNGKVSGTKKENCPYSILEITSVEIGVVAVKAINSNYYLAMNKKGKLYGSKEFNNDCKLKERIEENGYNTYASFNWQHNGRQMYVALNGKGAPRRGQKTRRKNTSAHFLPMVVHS
Chain of Neurogenic locus notch homolog protein 3 (Homo sapiens) (Q9UM47 whole entry, looked up): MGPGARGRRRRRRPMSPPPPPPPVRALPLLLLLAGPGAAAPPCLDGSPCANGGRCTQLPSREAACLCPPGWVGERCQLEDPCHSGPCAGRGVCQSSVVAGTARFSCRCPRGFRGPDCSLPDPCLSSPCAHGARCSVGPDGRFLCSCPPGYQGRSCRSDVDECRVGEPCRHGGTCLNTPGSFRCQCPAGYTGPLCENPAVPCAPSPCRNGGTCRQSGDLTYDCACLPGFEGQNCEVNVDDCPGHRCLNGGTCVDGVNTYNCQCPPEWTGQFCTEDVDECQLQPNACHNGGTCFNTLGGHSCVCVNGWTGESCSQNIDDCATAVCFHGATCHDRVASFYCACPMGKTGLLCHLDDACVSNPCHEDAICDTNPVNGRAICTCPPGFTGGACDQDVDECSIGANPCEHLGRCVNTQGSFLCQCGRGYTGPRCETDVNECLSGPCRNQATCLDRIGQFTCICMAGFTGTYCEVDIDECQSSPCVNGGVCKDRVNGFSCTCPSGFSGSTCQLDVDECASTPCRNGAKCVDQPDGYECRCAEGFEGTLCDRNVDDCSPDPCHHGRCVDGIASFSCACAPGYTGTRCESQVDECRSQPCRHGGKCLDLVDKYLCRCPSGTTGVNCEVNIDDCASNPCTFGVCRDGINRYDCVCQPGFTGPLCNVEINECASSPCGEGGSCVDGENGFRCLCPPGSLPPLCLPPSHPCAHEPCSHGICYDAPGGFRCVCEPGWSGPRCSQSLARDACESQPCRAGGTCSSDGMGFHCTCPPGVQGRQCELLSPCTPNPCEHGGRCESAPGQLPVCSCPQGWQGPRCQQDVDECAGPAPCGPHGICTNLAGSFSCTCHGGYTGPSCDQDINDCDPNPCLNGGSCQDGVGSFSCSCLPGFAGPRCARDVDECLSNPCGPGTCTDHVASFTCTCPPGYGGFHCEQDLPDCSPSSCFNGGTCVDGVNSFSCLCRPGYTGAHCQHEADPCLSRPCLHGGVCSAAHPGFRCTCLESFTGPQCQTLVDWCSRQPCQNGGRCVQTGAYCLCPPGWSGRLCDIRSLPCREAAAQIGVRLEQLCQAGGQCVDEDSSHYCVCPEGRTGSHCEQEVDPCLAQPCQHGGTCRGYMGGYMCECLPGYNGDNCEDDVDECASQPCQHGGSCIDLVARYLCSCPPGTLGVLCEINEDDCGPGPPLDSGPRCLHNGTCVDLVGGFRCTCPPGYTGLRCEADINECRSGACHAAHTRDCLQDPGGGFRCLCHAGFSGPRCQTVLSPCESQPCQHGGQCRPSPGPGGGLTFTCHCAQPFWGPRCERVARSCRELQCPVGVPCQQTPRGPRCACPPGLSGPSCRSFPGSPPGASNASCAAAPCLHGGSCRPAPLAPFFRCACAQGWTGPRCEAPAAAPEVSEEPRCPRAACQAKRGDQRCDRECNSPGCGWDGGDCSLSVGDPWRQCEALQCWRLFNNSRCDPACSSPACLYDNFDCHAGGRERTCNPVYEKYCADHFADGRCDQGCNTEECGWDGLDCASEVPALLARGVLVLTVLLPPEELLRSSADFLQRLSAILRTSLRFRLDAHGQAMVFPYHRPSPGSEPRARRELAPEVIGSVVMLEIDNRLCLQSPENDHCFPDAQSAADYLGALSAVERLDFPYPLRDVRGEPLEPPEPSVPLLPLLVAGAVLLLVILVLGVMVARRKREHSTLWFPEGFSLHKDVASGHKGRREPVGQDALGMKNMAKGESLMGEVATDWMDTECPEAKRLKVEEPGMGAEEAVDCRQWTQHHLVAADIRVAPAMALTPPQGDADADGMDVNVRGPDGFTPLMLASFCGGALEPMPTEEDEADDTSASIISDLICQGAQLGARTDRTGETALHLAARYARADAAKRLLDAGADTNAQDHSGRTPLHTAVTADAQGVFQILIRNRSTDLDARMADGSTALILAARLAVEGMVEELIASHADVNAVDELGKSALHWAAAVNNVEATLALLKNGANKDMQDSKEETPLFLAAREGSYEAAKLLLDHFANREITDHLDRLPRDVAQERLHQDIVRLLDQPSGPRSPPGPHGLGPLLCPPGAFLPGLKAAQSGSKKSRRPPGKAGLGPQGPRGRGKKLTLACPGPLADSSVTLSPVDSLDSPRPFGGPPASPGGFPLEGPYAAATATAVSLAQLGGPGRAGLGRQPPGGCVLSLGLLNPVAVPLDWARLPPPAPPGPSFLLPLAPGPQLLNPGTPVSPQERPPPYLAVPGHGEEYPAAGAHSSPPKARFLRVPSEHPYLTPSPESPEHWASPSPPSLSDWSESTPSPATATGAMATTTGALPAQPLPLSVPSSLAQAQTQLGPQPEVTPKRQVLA
Chain of Epidermal growth factor receptor (Homo sapiens) (P00533 whole entry, looked up): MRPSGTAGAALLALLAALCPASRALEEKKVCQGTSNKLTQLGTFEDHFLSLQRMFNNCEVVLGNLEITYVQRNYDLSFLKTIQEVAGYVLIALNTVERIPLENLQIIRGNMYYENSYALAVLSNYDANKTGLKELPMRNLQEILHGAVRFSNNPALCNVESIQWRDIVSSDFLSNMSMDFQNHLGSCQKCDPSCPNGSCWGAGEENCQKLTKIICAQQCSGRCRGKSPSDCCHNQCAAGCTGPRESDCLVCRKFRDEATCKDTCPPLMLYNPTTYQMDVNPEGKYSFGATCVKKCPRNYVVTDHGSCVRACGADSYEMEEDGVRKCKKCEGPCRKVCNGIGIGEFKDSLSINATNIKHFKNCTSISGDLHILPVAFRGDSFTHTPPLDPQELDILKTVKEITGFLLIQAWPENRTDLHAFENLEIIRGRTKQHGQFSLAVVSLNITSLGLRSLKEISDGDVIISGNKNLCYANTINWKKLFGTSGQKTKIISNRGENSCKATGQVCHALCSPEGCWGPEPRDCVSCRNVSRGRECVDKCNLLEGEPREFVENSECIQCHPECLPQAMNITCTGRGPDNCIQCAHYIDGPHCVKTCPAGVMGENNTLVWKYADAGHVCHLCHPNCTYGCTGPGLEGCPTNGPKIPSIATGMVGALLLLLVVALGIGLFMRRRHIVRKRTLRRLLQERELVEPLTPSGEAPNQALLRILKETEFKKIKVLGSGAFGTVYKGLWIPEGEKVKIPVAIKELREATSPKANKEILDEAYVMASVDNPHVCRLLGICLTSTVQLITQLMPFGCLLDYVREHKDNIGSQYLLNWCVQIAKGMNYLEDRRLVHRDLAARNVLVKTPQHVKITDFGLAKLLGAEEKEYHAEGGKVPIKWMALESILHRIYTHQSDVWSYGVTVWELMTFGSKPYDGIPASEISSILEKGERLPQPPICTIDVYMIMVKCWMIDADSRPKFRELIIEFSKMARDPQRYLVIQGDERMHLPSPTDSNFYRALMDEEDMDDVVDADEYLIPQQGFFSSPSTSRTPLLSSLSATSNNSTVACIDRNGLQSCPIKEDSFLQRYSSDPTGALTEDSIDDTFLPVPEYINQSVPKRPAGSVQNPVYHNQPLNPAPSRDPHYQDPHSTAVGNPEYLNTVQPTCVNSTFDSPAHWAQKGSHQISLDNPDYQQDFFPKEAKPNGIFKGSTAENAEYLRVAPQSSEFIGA
Chain of Dickkopf-related protein 1 (Homo sapiens) (O94907 whole entry, looked up): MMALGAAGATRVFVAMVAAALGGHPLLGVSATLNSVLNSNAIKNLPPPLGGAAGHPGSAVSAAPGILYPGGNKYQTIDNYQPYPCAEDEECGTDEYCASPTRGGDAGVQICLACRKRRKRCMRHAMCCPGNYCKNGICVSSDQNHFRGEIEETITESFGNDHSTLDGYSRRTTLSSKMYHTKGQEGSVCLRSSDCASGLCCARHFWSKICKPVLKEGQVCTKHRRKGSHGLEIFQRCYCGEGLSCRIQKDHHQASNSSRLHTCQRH
Chain of Torsin-1A-interacting protein 2 (Homo sapiens) (Q8NFQ8 whole entry, looked up): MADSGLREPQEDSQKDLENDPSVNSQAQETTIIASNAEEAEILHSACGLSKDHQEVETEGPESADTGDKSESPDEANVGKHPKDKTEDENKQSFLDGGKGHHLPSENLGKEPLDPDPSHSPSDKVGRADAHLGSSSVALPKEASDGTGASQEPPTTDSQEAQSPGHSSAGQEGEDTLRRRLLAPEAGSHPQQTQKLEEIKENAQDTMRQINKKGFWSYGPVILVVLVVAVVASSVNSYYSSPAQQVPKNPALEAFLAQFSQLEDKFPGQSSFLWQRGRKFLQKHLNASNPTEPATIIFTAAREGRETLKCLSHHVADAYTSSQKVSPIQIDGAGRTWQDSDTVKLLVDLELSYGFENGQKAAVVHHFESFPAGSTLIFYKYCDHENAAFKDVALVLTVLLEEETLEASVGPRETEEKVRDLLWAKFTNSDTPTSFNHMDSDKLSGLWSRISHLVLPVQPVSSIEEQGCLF
Chain of Follistatin-related protein 3 (Homo sapiens) (O95633 whole entry, looked up): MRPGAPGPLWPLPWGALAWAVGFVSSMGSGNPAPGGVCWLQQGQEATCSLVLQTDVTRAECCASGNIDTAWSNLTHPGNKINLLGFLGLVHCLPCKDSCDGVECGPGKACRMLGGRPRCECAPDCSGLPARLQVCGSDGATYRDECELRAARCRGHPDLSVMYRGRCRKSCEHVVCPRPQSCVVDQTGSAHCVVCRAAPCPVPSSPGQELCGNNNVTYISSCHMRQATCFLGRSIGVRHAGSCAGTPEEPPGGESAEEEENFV

For the compound `CCCCCCc1nc(C2CC2)cc2c1[Si](C(C)C)(C(C)C)O[C@H]2c1ccccc1`, the composite z-score in experiment [1] was -0.147; in [5], -0.624; in experiment [7] it was -0.0798; in experiment [8], 0.639; in experiment [9], 0.356; in experiment [10], 0.0122. Also, the composite z-score was 0.454 in [11]; -0.312 in experiment [12]; -0.191 in [13]; 0.402 in experiment [15]; -0.213 in experiment [16]; 0.341 in experiment [17]. Besides, the composite z-score amounted to 0.274 in [18], 0.546 in experiment [19] and 0.741 in [20]. For the same compound, the z-score was -0.746 (inactive) in experiment [2]; -0.575 (inactive) in [3]; -0.513 (inactive) in experiment [4]; -1.28 (inactive) in [6]; 0.214 (inactive) in experiment [14].
As for `COC(=O)[C@@]1(Cc2ccccc2N=[N+]=[N-])N=C(c2ccc(OCCCO)cc2)O[C@H]1c1ccccc1N=[N+]=[N-]`, the composite z-score was 1.54 in experiment [1]; 2.05 in experiment [5]; 0.258 in [7]; 0.717 in experiment [8]; 0.647 in [9]; -0.0211 in experiment [10]. Also, the composite z-score in experiment [11] was 1.52; in [12], 0.793; in experiment [13], 1; in experiment [15], 0.386; in experiment [16], 0.65; in experiment [17], -0.098. Besides, the composite z-score in experiment [18] came to 0.419; in experiment [19] it was 0.0345; in experiment [20], 1.31. Further, the z-score in [2] was -1.13 (inactive); in [3], -3.84 (inactive); in experiment [4] it was 26.2 (active); in [6], 1.51 (inactive); in [14] it was 7.07 (inactive).
`OCCCC1=CC(c2ccc(CN3CCCC3)cc2)N(Cc2sc3ccccc3c2Cl)CC1` (stereo not given): the composite z-score in experiment [1] turned out to be 1.2; in [5], 1.22; in experiment [7], 0.0998; in experiment [8], 0.895; in experiment [9], 0.686; in [10], 0.148. Further, the composite z-score in experiment [11] is 1.39; in [12] it was 0.14; in experiment [13], 0.504; in [15], 1.03; in experiment [16], 1.3; in experiment [17], 0.62. Further, the composite z-score was 0.854 in experiment [18], 0.771 in experiment [19] and 1.41 in experiment [20]. Besides, the z-score in experiment [2] is -0.72 (inactive); in experiment [3] it was -14.3 (active); in [4], -0.628 (inactive); in [6], -0.271 (inactive); in experiment [14] it was -1.07 (inactive).
Take `CCCCCCc1nc(-c2cc(C)c(OC)c(C)c2)c(C)c2c1[Si](C(C)C)(C(C)C)OC2`: the composite z-score in experiment [1] is -0.92; in experiment [5], -0.407; in experiment [7] it was -0.0915; in [8] it was 0.058; in [9], -0.127; in experiment [10], -0.171. Moreover, the composite z-score in experiment [11] was -0.17; in experiment [12] it was 0.101; in [13] it was -0.178; in [15] it was -0.722; in [16], -0.644; in [17], 0.202. The values for the composite z-score in experiment [18], in experiment [19] and in [20] were -0.0761, 0.0434 and 0.737, respectively. Further, the z-score in experiment [2] is 0.0333 (inactive); in experiment [3], -0.922 (inactive); in [4], 0.276 (inactive); in experiment [6], 0.352 (inactive); in experiment [14] it was -1.9 (inactive).
With `COc1cc2c(cc1OC)CN(C(=O)[C@@H]1[C@H]3C(=O)O[C@H](c4ccccc4)[C@H](c4ccccc4)N3[C@H](c3ccc(OCCO)cc3)[C@@]13C(=O)Nc1ccccc13)CC2`, the composite z-score in [1] was 1.54; in experiment [5], 3; in experiment [7] it was -0.126; in [8], 1.32; in experiment [9] it was 1.15; in experiment [10], 0.134. In addition, the composite z-score in experiment [11] amounted to 1.41; in experiment [12] it was 0.0269; in experiment [13] it was 0.0159; in experiment [15], 1.4; in experiment [16] it was 1.17; in experiment [17] it was 0.399. In addition, the composite z-score in experiment [18] is 1.07; in [19] it was 0.343; in experiment [20] it was 0.508. The z-score in experiment [2] was 3.17 (inactive); in [3], 1.16 (inactive); in experiment [4], 5.44 (inactive); in experiment [6], 0.761 (inactive); in [14] it was 0.576 (inactive).
